Assay results from a collection of fitness landscapes (doi:10.1016/j.celrep.2020.107928).
The full ranking holds about 81,000 sequences; the median of “one-hybrid fitness for binding NBS DNA” is about -0.1, and the highest 2% start at about 0.36. The sample holds the highest values, similar sequences and a random draw of the others, so the mix is not that of the screen.

B1: Caulobacter ParB omega fusion; a variant is named by its letters at X, in order, B8GW30 (parent)
chain: MESVVVGEPGMSEGRRGLGRGLSALLGEVDAAPAQAPGEQLGGSREAPIEILQRNPDQPRRTFREEDLEDLSNSIREKGVLQPILVRPSPDTAGEYQIVAGERAWRAAQRAGLKTVPIMVRELDDLAVLEIGIIENVQRADLNVLEEALSYKVLMEKFERTQENIAQTIGKSXSHVANXMRLLXLPDEVQSYLVSGELTAXHARAIAAAADPVALAKQIIEGGLSVRETEALARKAPNLSAGKSKGGRPPRVKDTDTQALESDLSSVLGLDVSIDHRGSTGTLTITYATLEQLDDLCNRLTRGI

Variants of: B1
Test: one-hybrid fitness for binding NBS DNA (the Noc-binding site; scaled: cognate 1, non-cognate 0); higher = stronger binding
Conditions: with NBS DNA site
How it was run: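 In E. coli USO, a HIS3 reporter with its site placed 19 bp from the promoter was used to select Caulobacter ParB variants randomised at four specificity codons. Growth lasted 48 hours at 37°C on histidine-free M9 containing 0.1 mM IPTG and 5 mM 3-AT. Fitness was taken as the log change in variant-to-wild-type read ratio from Illumina sequencing of pre- and post-selection plasmids, rescaled between the non-cognate and cognate sites.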

Variant	one-hybrid fitness for binding NBS DNA
PNQS	≤ 0.2
SNTG	≤ 0.2
AFGR	≤ 0.2
RKNW	≤ 0.2
QVDT	≤ 0.2
QVRT	0.56
QVPT	≤ 0.2
QVHT	0.373
QVHS	0.296
QVNT	0.44
QVYT	0.268
QVHP	≤ 0.2
QVNH	≤ 0.2
VWQD	≤ 0.2
RNQS	0.281
FLHG	≤ 0.2
RITD	≤ 0.2
RTTR	0.571
RITR	0.437
RSTN	≤ 0.2
RITP	≤ 0.2
RATN	≤ 0.2
RATP	≤ 0.2
RSTP	≤ 0.2
RATR	0.43

Variant	one-hybrid fitness for binding NBS DNA
RTTQ	≤ 0.2
RSTR	0.447
RTTF	≤ 0.2
PCDK	≤ 0.2
FRRH	≤ 0.2
RLSY	≤ 0.2
INTS	≤ 0.2
LHDW	≤ 0.2
TECL	≤ 0.2
SMQN	≤ 0.2
TDVE	≤ 0.2
RHTK	≤ 0.2
RKTN	≤ 0.2
RHTG	≤ 0.2
RLTR	0.443
RRTF	≤ 0.2
RHTR	0.459
RRTC	0.314
RRTR	0.75
RKTR	0.602
RLTY	≤ 0.2
RKTK	≤ 0.2
RLTQ	≤ 0.2
RNPQ	≤ 0.2
MEAC	≤ 0.2

Variant	one-hybrid fitness for binding NBS DNA
CITN	≤ 0.2
YDAI	≤ 0.2
TGAY	≤ 0.2
NFLN	≤ 0.2
CWAR	≤ 0.2
PSCM	≤ 0.2
QDAF	≤ 0.2
APPH	≤ 0.2
CTYS	≤ 0.2
ATYE	≤ 0.2
RCTR	0.534
RPTR	≤ 0.2
RMTR	0.446
RMTH	≤ 0.2
RFTR	0.298
RMTP	≤ 0.2
FPHC	≤ 0.2
CSFN	≤ 0.2
QDVR	≤ 0.2
QSVD	≤ 0.2
QGVR	≤ 0.2
QSVR	0.379
QPVR	0.377
QPVH	≤ 0.2
QSVN	≤ 0.2

Variant	one-hybrid fitness for binding NBS DNA
QPVN	≤ 0.2
QCVR	0.48
RICA	≤ 0.2
IIHR	≤ 0.2
TNLI	≤ 0.2
SPSF	≤ 0.2
FYQC	≤ 0.2
GTTP	≤ 0.2
QSER	0.285
QTEP	≤ 0.2
QRER	0.637
QPER	≤ 0.2
QCER	0.438
QTEN	≤ 0.2
QHER	0.288
QTER	0.458
QIER	0.219
SKCT	≤ 0.2
HAHK	≤ 0.2
QAQC	≤ 0.2
VFIG	≤ 0.2
QSSH	≤ 0.2
QCSM	≤ 0.2
QRSN	0.366
QRSM	0.374

Variant	one-hybrid fitness for binding NBS DNA
QPSN	≤ 0.2
QRSH	0.522
QCSC	≤ 0.2
QPSM	≤ 0.2
QCSH	0.272
QSSC	≤ 0.2
QCSN	≤ 0.2
QRSC	0.366
YCVT	≤ 0.2
ANMM	≤ 0.2
GNYC	≤ 0.2
KFHF	≤ 0.2
LSDV	≤ 0.2
QMHF	≤ 0.2
GKLV	≤ 0.2
PMVT	≤ 0.2
VREL	≤ 0.2
QCSQ	0.271
QRSS	0.659
QRSQ	0.434
QRSP	≤ 0.2
QRSD	0.208
QPSQ	≤ 0.2
MSPC	≤ 0.2
KWCV	≤ 0.2

Variant	one-hybrid fitness for binding NBS DNA
LAAG	≤ 0.2
HYQF	≤ 0.2
QCFR	0.517
QPFR	≤ 0.2
QSFN	≤ 0.2
QDFR	≤ 0.2
QSFH	≤ 0.2
QSFR	0.37
FCHW	≤ 0.2
TICV	≤ 0.2
LGEA	≤ 0.2
FLQL	≤ 0.2
LSCN	≤ 0.2
HMKT	≤ 0.2
TSIM	≤ 0.2
LVHF	≤ 0.2
QCYC	0.204
QMRC	0.406
QPRC	≤ 0.2
QMYC	≤ 0.2
QTDC	≤ 0.2
QMDC	≤ 0.2
QKRC	0.425
QCRC	0.512
QKDC	≤ 0.2

Variant	one-hybrid fitness for binding NBS DNA
QTRC	0.548
QTYC	≤ 0.2
QKYC	≤ 0.2
PNKD	≤ 0.2
RLIW	≤ 0.2
CRYF	≤ 0.2
IAWR	≤ 0.2
GMPT	≤ 0.2
VMEC	≤ 0.2
LQWD	≤ 0.2
PYKF	≤ 0.2
ENTG	≤ 0.2
QSYC	≤ 0.2
QRRC	0.489
QRYC	0.296
QSDC	≤ 0.2
QREC	0.22
QSRC	0.374
IMYD	≤ 0.2
YWMG	≤ 0.2
QSFT	0.315
QPFT	≤ 0.2
QRFT	0.723
QCFT	0.424
NRAT	≤ 0.2

Variant	one-hybrid fitness for binding NBS DNA
QRAT	0.797
DRAT	≤ 0.2
RWNW	≤ 0.2
MQNW	≤ 0.2
DCWS	≤ 0.2
TDLC	≤ 0.2
NLFC	≤ 0.2
PGYI	≤ 0.2
MRFG	≤ 0.2
SRKF	≤ 0.2
PKCF	≤ 0.2
VYYR	≤ 0.2
QTIG	≤ 0.2
QTVG	≤ 0.2
QIKG	≤ 0.2
QRVG	0.232
QSKG	0.302
QRKG	0.485
QCKG	0.377
QTKG	0.503
QPKG	≤ 0.2
